For some assays here: Potency and affinity values are given separately.
Legend:
Set-up in all cases: scale not given: direction of the effect not stated beside the values
[1] = target: Protein translocase subunit SecA (Escherichia coli (strain K12)) (UniProt P10408); test: Assay to Identify E. coli SecA ATPase Inhibitors; format: functional; conditions: 30 µM
[2] = target: T1, Ubiquitin-activating enzyme e1, putative (Leishmania donovani (strain BPK282A1)) (UniProt E9BSI1); test: Leishmania donovani Ubiquitin Activating Enzyme (LdE1); format: functional; conditions: 30 µM
T1 sequence (whole entry): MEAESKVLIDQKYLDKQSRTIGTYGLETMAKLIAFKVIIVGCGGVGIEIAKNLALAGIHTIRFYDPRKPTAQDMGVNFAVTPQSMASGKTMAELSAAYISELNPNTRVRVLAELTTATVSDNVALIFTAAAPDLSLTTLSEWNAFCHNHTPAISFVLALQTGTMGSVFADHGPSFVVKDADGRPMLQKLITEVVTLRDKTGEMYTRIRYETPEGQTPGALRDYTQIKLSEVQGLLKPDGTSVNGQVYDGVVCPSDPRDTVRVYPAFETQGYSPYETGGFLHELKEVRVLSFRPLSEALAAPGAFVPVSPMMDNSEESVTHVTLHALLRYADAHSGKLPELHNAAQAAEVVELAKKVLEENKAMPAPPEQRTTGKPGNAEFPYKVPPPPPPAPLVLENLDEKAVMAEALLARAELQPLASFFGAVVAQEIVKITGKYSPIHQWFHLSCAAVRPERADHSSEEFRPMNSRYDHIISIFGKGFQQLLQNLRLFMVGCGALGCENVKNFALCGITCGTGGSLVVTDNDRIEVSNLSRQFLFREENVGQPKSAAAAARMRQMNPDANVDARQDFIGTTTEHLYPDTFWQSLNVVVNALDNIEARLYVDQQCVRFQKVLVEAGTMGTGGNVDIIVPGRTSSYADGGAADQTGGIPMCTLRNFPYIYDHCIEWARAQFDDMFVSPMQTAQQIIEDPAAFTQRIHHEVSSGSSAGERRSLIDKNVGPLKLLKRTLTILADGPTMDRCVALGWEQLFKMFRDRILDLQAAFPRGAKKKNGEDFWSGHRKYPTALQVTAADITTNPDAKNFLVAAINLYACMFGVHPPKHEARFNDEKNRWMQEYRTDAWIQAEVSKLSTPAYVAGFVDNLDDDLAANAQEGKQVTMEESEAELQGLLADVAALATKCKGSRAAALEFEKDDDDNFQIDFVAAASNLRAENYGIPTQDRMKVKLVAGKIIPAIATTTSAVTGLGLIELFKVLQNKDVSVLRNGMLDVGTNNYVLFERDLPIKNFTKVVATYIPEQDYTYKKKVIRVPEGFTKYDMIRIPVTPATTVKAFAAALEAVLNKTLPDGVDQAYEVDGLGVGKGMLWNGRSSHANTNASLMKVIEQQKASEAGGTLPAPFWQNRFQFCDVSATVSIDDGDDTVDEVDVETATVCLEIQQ

[3] = target: AMP-activated protein kinase, AMPK (Homo sapiens) (UniProt P54646+O43741+P54619+Q9UGJ0+Q9Y478+Q13131+Q9UGI9); test: AMP-dependent Kinase enzyme assay. An in vitro enzyme assay that detects ADP turnover that is directly proportional to AMPK activity. This uses naive AMPK that is activated during the assay with MK-8722; format: functional; conditions: 30 µM
[4] = target: Sialic acid-binding Ig-like lectin 9 (Homo sapiens) (UniProt Q9Y336); test: Hs-Siglec9 ALPHAscreen SOP 20170721; conditions: 10 µM
Trypanosoma cruzi = test: Trypanosoma cruzi phosphomannomutase and mannose-1-phosphate guanylyltransferase assay; format: functional; conditions: 10 µM
[5] = target: T2, Arginase-2, mitochondrial (Homo sapiens) (UniProt P78540); test: in vitro enzyme assay to detect the production of urea directly proportional to the activity of Arginase II; format: functional; conditions: 33.3 µM; note: in the data most compounds retested in dose-response had high values
T2 sequence (whole entry): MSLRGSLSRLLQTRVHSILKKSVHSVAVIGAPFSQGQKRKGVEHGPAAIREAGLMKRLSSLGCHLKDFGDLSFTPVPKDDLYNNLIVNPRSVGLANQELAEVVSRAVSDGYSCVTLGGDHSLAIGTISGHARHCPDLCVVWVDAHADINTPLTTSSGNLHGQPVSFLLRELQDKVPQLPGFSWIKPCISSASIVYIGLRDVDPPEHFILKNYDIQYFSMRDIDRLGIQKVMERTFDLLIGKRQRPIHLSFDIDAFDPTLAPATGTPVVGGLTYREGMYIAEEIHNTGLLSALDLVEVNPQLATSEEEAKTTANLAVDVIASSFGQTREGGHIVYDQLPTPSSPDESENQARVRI

[6] = target: T3, Proteasome subunit beta (Trypanosoma cruzi) (UniProt O96673); test: Trypanosoma cruzi proteasome chymotrypsin-like activity (TcProtChymo) assay.; note: in the data most compounds retested in dose-response had high values; format: functional; conditions: 9.37 µM
T3 sequence (whole entry): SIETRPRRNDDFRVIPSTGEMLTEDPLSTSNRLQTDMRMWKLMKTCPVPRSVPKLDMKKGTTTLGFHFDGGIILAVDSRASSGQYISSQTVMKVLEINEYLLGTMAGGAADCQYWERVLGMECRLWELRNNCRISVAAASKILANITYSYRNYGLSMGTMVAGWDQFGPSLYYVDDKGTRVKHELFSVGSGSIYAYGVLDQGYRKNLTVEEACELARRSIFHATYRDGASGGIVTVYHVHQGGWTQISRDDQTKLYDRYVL

Homo sapiens = species: Homo sapiens; test: To identify inhibition of the IFN signalling (Jak-Stat) pathway via expression of an eGFP reporter gene under the control of an IFN-stimulated response element (ISRE) containing MxA promoter.; format: functional; conditions: 30 µM
[7] = target: T4, Tyrosyl-tRNA synthetase, putative (Trypanosoma cruzi (strain CL Brener)) (UniProt Q4DSP6); test: Trypanosoma cruzi tyrosyl tRNA synthetase (TcYRS) _High Tyrosine SOP; format: functional; conditions: 30 µM; note: in the data most compounds retested in dose-response had high values
T4 sequence (whole entry): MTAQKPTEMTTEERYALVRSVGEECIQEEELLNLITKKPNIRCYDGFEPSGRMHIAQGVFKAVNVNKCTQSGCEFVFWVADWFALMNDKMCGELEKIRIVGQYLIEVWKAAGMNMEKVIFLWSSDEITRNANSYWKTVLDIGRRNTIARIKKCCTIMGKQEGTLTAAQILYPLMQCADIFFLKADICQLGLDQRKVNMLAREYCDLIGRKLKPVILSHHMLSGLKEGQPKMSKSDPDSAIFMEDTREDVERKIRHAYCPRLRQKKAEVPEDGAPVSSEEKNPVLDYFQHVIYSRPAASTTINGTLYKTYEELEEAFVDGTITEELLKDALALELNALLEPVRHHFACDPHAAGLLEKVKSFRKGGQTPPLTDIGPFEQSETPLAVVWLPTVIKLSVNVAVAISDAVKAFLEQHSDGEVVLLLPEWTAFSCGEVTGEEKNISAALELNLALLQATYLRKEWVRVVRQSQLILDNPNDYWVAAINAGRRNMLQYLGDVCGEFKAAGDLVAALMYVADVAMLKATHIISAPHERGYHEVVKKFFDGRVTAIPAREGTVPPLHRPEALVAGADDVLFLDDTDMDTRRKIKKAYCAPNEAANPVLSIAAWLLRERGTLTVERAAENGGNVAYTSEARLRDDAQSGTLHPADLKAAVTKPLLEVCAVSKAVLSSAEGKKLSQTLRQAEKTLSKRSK

[8] = target: T4, Tyrosyl-tRNA synthetase, putative (Trypanosoma cruzi (strain CL Brener)); test: Trypanosoma cruzi tyrosyl tRNA synthetase (TcYRS) SOP; format: functional; conditions: 30 µM
[9] = target: Chromo domain-containing protein 1 (Saccharomyces cerevisiae (strain ATCC 204508 / S288c) (Baker's yeast)) (UniProt P32657); test: ScCHD-1 Enzyme Inhibition Assay; format: functional; conditions: 30 µM; note: in the data most compounds retested in dose-response had high values
Sequence of Chromo domain-containing protein 1 (Saccharomyces cerevisiae (strain ATCC 204508 / S288c) (Baker's yeast)) (P32657 whole entry, the tested form may be a part): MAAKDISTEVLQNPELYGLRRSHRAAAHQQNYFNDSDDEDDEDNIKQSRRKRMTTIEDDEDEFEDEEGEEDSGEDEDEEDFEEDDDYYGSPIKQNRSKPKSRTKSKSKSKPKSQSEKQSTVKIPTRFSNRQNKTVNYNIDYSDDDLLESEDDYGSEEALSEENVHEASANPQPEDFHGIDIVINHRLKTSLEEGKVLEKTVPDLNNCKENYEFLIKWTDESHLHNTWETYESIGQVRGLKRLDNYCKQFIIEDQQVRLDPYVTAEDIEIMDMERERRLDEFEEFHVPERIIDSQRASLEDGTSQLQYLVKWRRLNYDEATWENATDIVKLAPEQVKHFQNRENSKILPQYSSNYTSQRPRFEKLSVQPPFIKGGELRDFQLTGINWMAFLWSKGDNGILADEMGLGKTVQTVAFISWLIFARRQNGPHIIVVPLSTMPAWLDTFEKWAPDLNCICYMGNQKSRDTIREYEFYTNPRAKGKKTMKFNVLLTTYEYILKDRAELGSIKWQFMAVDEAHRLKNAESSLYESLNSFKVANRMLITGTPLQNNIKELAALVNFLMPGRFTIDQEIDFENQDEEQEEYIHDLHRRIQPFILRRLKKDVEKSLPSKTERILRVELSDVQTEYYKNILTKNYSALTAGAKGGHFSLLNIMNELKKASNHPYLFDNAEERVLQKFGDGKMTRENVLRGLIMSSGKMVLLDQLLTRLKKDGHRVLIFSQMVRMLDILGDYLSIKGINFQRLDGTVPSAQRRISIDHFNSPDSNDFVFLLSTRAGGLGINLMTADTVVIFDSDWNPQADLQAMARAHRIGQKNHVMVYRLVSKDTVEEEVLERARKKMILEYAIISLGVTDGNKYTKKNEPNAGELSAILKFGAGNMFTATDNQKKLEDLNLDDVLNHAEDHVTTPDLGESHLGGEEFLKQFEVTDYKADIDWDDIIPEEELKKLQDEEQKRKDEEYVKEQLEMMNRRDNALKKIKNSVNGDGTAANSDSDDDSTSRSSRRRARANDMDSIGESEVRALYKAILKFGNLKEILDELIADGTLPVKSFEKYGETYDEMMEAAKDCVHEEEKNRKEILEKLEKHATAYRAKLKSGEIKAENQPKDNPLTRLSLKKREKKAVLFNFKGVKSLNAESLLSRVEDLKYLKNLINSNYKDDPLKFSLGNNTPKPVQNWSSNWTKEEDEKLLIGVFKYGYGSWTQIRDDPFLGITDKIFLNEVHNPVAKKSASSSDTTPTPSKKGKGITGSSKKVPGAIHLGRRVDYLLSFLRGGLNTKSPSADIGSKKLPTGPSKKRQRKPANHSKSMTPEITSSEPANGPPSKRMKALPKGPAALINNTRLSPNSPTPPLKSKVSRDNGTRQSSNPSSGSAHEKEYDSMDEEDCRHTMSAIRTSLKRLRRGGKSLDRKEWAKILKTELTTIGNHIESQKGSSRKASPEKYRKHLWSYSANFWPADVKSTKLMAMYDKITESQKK

Sequence of Protein translocase subunit SecA (Escherichia coli (strain K12)) (P10408 whole entry): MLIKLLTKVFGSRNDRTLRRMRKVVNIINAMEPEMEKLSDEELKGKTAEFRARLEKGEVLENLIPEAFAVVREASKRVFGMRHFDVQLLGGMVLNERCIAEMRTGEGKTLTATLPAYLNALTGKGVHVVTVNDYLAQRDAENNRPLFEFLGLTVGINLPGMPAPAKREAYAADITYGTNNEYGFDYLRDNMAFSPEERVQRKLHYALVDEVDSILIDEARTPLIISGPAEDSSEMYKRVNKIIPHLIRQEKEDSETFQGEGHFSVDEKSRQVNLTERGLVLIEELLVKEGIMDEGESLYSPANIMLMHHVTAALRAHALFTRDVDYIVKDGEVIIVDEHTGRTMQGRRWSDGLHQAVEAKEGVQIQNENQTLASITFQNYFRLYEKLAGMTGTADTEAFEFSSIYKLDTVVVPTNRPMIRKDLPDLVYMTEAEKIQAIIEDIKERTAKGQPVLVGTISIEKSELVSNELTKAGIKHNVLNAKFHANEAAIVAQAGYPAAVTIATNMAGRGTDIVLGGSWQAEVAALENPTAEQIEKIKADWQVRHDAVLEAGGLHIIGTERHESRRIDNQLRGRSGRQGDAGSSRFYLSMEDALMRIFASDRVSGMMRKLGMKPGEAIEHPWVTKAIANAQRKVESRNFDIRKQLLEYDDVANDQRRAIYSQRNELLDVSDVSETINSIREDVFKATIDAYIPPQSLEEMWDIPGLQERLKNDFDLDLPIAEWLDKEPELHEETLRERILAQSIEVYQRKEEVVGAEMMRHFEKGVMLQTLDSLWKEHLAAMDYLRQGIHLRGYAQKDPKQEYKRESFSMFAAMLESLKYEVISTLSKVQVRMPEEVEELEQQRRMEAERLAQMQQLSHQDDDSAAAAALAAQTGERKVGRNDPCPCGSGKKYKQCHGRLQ
Sequence of Sialic acid-binding Ig-like lectin 9 (Homo sapiens) (Q9Y336 whole entry): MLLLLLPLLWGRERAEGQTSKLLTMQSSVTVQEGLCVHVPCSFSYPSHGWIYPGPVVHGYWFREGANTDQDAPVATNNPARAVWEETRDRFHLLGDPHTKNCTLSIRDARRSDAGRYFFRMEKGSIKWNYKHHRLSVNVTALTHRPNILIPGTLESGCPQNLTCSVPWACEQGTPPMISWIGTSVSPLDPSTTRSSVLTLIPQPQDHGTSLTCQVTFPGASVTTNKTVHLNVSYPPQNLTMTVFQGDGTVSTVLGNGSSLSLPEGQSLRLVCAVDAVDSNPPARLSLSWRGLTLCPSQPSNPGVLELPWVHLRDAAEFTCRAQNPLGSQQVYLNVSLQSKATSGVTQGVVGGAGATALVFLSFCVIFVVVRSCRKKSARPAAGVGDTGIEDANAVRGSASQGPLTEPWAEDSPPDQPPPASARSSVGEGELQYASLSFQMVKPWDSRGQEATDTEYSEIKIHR

| Structure (SMILES) | Percent Effect [1] | Percent Effect [2] | Percent Effect [3] | Percent Effect [4] | Percent Effect (Trypanosoma cruzi) | Percent Effect [5] | Percent Effect [6] | Percent Effect (Homo sapiens) | Percent Effect [7] | Percent Effect [8] | Percent Effect [9] |
| --- | --- | --- | --- | --- | --- | --- | --- | --- | --- | --- | --- |
| CC(c1cccnc1)N(C)Cc1csc(-c2ccccn2)n1 (stereo unspecified) | -7.3% | 5.48% | -12.1% | 19.7% | 6.66% | 3.64% | 5.86% | 8.26% | 5.38% | 15% | 92.8% |
| COc1ccccc1NC(=O)NCC(O)(c1ccccc1)C1CC1 (stereo unspecified) | -6.75% | 11% | -22.1% | 33.1% | 7.05% | 7.27% | 12.9% | 7.23% | 0% | 10% | -6.95% |
| Cc1ccsc1C(=O)N1CC(C(=O)NCC2CC2)C2(CCOCC2)C1 (stereo unspecified) | -6.49% | 7.79% | 87.3% | -3.49% | -9.57% | 1.94% | 8.36% | 27.5% | 0% | -3.85% | -7.68% |
| CNCC(=O)N1CCCC(c2nccnc2Oc2cccc(F)c2)C1 (stereo unspecified) | -7.42% | 10.7% | 10% | -1.6% | -3.74% | -3.03% | 9.25% | 11.8% | 3.19% | 3.85% | -4.73% |
| O=C1CC(N(C(=O)c2ccc3[nH]c4c(c3c2)CCCC4)C2CC2)C(=O)N1 (stereo unspecified) | -1.37% | 27.9% | -6.86% | -8.64% | 6.33% | -3.8% | 19.7% | -7.55% | 7.39% | 24.1% | -8.05% |
| O=C(C1CCS(=O)(=O)C1)N1CCN(c2cnccn2)CC1 (stereo unspecified) | -5.3% | 16.2% | -5.15% | -2.95% | -7.52% | 0.185% | 6.46% | 14.3% | 5.94% | 15.8% | -4.21% |
| O=C(NCCCO)C1CC(=O)N(c2n[nH]c3cccc(F)c23)C1 (stereo unspecified) | 0.204% | 17.3% | -5.17% | -2.48% | 1.57% | -12.2% | 10.5% | 2.36% | 5.29% | 15.4% | -14.8% |
| O=C(NCc1cncc2c1CCN(Cc1cccs1)C2)C1CC1 | 1.73% | 8% | 3.65% | -13.1% | -9.65% | 9.56% | 21.2% | 5.35% | 5.32% | 6.41% | 0.102% |
| CCOCCC(=O)N1CCCC(c2ncc[nH]2)C1 (stereo unspecified) | -3.07% | 2.74% | -7.86% | -2.18% | -5.29% | 6.36% | 4.97% | 11.3% | 2.15% | 7.5% | -0.879% |
| CN(C)S(=O)(=O)N1CCC(Oc2ccccn2)CC1 | -2.83% | 2.6% | 2.73% | -0.581% | -6.41% | -7.1% | 14.1% | -7.21% | 6.35% | -1.28% | -7.73% |
| COc1ccccc1C(O)CNC(=O)Nc1ncccc1C (stereo unspecified) | -3.85% | 12.7% | 3.4% | -8.4% | 6.52% | 0% | 8.27% | 16.1% | 5.42% | 16.5% | -4.09% |
| O=C(c1cc(F)ccc1F)C1CCN(C(=O)c2cccnc2O)CC1 | -5.29% | 7.79% | 3.43% | 13.6% | 2.06% | 0.21% | 3.8% | -28.1% | 1.91% | 9.41% | -12.7% |
| Cc1ccc(C(O)CNCc2c(C(C)C)nn(C)c2N(C)C)cc1 (stereo unspecified) | -7.17% | 13% | -5.78% | 6.38% | 7.87% | -3.56% | 10.1% | -0.105% | 10.7% | 19.5% | -7.91% |
| CCOc1ccc(CNCCCn2ccnc2)cc1Br | -0.283% | 12% | -3.14% | 3.52% | -3.34% | -6.51% | 12.8% | 9.57% | 6.35% | 10.3% | -10.4% |
| CNC(=O)[C@@]12CCO[C@@H]1CCN(S(=O)(=O)c1cccnc1)C2 | -5.53% | 10.8% | 0.489% | -1.11% | 4.99% | -3.5% | 9.96% | 4.96% | 5.41% | 12.8% | 0.201% |
| COc1ccc(C(=O)N2CCCC2c2ccco2)cc1OC (stereo unspecified) | 2.38% | 2.6% | -1.48% | -11.9% | -4.24% | -1.94% | 14.8% | 9.23% | 3.17% | 8.97% | -10.7% |

— ChEMBL document CHEMBL3988442, “University of Dundee, Small-Polar-MMV Screening Library” (2021)
